EBNA-1 inhibitor: blocks EBNA-1 binding to DNA; actives 0.34% (n = 300,000); AID 1950; inhibition, % at 14.8 µM; EBNA-1 DNA binding, fluorescence polarization; in the data active means inhibition above about 28%
bovine MsrA act: bovine methionine sulfoxide reductase A activation; purified bovine MsrA, absorbance read-out; activation, % at 10.6 µM; actives 0.3% (n = 360,000); in the data active means activation above about 7.5%
ZTA DNA inh: ZTA (EBV) inhibition in EBNA-1 counter-screen; P03206; ZTA-DNA binding, fluorescence polarization; inhibition, % at 11 µM; actives 0.15% (n = 320,000); in the data active means inhibition above about 33%
PP5 inh: inhibitors of human protein phosphatase 5 (PP5). P53041. purified PP5c, OMFP substrate fluorescence. inhibition, % at 6.7 µM. actives 0.18% (n = 320,000);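 active means inhibition above the campaign's mean inhibition across all tested compounds plus 3 SD, cut at about 9.5% in these data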
Target sequence (P53041 whole entry, looked up): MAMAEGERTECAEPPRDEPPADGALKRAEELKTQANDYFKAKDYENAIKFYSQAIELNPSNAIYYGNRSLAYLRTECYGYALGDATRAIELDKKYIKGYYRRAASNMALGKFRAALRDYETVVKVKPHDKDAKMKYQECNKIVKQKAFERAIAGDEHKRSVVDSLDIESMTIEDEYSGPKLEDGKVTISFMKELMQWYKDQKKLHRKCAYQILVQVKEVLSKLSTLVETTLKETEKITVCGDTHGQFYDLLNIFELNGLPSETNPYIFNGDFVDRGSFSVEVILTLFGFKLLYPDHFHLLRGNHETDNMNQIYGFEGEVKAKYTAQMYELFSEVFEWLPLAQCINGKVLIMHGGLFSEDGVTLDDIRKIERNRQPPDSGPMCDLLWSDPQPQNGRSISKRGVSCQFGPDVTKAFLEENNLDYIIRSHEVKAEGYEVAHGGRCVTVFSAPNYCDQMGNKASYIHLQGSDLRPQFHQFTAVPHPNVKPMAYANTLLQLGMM
PP1 inh: counter-screen for PP5 inhibitors: inhibitors of human PP1-alpha | inhibition, % at 6.7 µM | purified PP1alpha, OMFP fluorescence | AID 2235 | actives 0.9% (n = 320,000) | P62136;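 active means inhibition above the mean inhibition of all tested compounds plus 3 SD, computed separately for each screening campaign, cut at about 15% in these data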
MsrA inh: inhibitors of bovine MsrA. AID 651718. inhibition, % at 15.5 µM. actives 0.75% (n = 360,000). purified bovine MsrA, absorbance read-out; in the data active means inhibition above about 4.5%
ZTA inh confirm: confirmation of Epstein-Barr virus ZTA DNA binding inhibitors. shares compounds with ZTA DNA inh. Zta-ZRE DNA binding, fluorescence polarization. inhibition, % at 11.1 µM. actives 30% (n = 320). AID 2361;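 active means mean inhibition across triplicate runs above the hit threshold derived for the original primary screen, cut at about 33% in these data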
EBNA-1 counter: EBNA-1 DNA binding inhibition, counter-screen for ZTA; shares compounds with ZTA DNA inh; fluorescence polarization; inhibition, % at 14.8 µM; 320 tested, under 10 active; AID 2362; call rule not given here
PP1 confirm: confirmation of human PP1 phosphatase inhibitors | shares compounds with PP1 inh | purified PP1alpha, OMFP substrate fluorescence | inhibition, % at 6.7 µM | actives 52% (n = 1,900);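 active means mean PP1 inhibition above a set limit taken from the earlier primary screen, cut at about 15% in these data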
PP5 counter: counter-screen for PP1 inhibitors: human PP5 phosphatase inhibition. shares compounds with PP1 inh. purified PP5c, OMFP fluorescence. inhibition, % at 6.7 µM. actives 4% (n = 1,900). AID 2360;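 active means mean PP5 inhibition over triplicate wells above about 9.5% taken from the earlier PP1 screen, limit read from the data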
Large screens that a line does not name were inactive (follow-up assays come after a bar, where shown). Shown are actives, neighbours in structure and some others; about 2.3% of the full set was active somewhere.

CCN(CC)CCOC(=O)c1ccc(N/C=C(/C#N)c2nc(-c3ccc(OC)cc3)cs2)cc1	ZTA DNA inh 47, PP1 inh 60 | ZTA inh confirm inactive | EBNA-1 counter inactive | PP1 confirm inactive | PP5 counter inactive
COc1ccc(C(=O)N(C)c2c(C)n(C)n(-c3ccccc3)c2=O)cc1OC	ZTA DNA inh 82 | ZTA inh confirm inactive | EBNA-1 counter inactive
CCN(CC)c1ccc(NC(=O)CNCc2ccccc2Cl)c(C)c1	none
C#CCOCCOCCOCCNc1nc(N2CCN(C(=O)CCCCCCCCCCNC(=O)Cn3cc(CCCCCN)nn3)CC2)nc(N2CCN(C(=O)CCCCCCCCCCNC(=O)[C@H]([C@@H](C)CC)n3cc(CCCCCN)nn3)CC2)n1	ZTA DNA inh 83, PP1 inh 46 (no result: MsrA inh) | ZTA inh confirm 35 | EBNA-1 counter inactive | PP1 confirm 35 | PP5 counter inactive
CC(NC(=O)c1cc2c(s1)CS(=O)(=O)C2)c1ccccc1 (stereo unspecified)	none
C#CCOCCOCCOCCNc1nc(N2CCN(C(=O)CCCCCCCCCCNC(=O)Cn3cc(CCCCCN)nn3)CC2)nc(N2CCN(C(=O)CCCCCCCCCCNC(=O)[C@H](CO)n3cc(CCCCCN)nn3)CC2)n1	ZTA DNA inh 50, PP1 inh 35 (no result: MsrA inh) | ZTA inh confirm 36 | EBNA-1 counter inactive | PP1 confirm inactive | PP5 counter inactive
Cc1cc(C)n2c(Nc3ccc4c(c3)OCCO4)c(CC(C)C)nc2n1	none (no result: EBNA-1 inhibitor, ZTA DNA inh, PP5 inh, PP1 inh)
COc1ccc(S(=O)(=O)N2CCN(C(=O)c3cc(C)nc4ccccc34)CC2)cc1OC	none (no result: EBNA-1 inhibitor, ZTA DNA inh, PP5 inh, PP1 inh)
CCc1ccc2[nH]c(=O)c(C(c3nnnn3CCOC)N3CCN(c4ccc(F)cc4)CC3)cc2c1 (stereo unspecified)	none
C#CCOCCOCCOCCNc1nc(N2CCN(C(=O)CCCCCCCCCCNC(=O)[C@H](CCCCN)n3cc(CCCC(=O)O)nn3)CC2)nc(N2CCN(C(=O)CCCCCCCCCCNC(=O)[C@H](CCCN=C(N)N)n3cc(C[C@@H](C)CC)nn3)CC2)n1	ZTA DNA inh 48, PP1 inh 42 (no result: MsrA inh) | ZTA inh confirm inactive | EBNA-1 counter inactive | PP1 confirm inactive | PP5 counter inactive
C#CCOCCOCCOCCNc1nc(N2CCN(C(=O)CCCCCCCCCCNC(=O)[C@H](CCCCN)n3cc(C)nn3)CC2)nc(N2CCN(C(=O)CCCCCCCCCCNC(=O)[C@@H]([C@H](C)CC)n3cc(CCCCCN)nn3)CC2)n1	ZTA DNA inh 70, PP1 inh 60 (no result: MsrA inh) | ZTA inh confirm 44 | EBNA-1 counter inactive | PP1 confirm 28 | PP5 counter inactive
COc1ccc(OC)c(CCNC(=O)CN2C(=O)CCSc3ccccc32)c1	none
C#CCOCCOCCOCCNc1nc(N2CCN(C(=O)CCCCCCCCCCNC(=O)[C@@H](CCSC)n3cc(CCO)nn3)CC2)nc(N2CCN(C(=O)CCCCCCCCCCNC(=O)[C@H]([C@@H](C)CC)n3cc(CCCCCN)nn3)CC2)n1	ZTA DNA inh 70, PP1 inh 60 (no result: bovine MsrA act, MsrA inh) | ZTA inh confirm 43 | EBNA-1 counter inactive | PP1 confirm 53 | PP5 counter inactive
O=C(CCn1c(=O)c2cccn2c2cccnc21)NCc1cccc(Cl)c1	none
O=C(O)c1cccc(S(=O)(=O)Nc2cc(Cl)ccc2Cl)c1	none
O=c1c(O)cccc2cc(O)c(O)c(O)c12	ZTA DNA inh 33, PP1 inh 21 | ZTA inh confirm inactive | EBNA-1 counter inactive | PP1 confirm inactive | PP5 counter inactive
COc1cc(/C=C2\COC/C(=C\c3ccc(O)c(OC)c3)C2=O)ccc1O	ZTA DNA inh 52 | ZTA inh confirm 42 | EBNA-1 counter inactive
CCCCCCCCCC[N+](C)(C)CC/C=C1/c2ccccc2Sc2ccc(Cl)cc21	ZTA DNA inh 34, PP1 inh 41 (no result: MsrA inh) | ZTA inh confirm inactive | EBNA-1 counter inactive | PP1 confirm inactive | PP5 counter inactive
O=C(Nc1ccccc1)Nc1ccccn1	none
O=C(O)c1ccc(/C=N\Nc2ccc(S(=O)(=O)N3CCOCC3)cc2[N+](=O)[O-])cc1	none
Cc1ccc(NS(=O)(=O)c2ccc3c(c2)NC(=O)CCS3)c(C)c1	none
O=C(Nc1ccc2oc(-c3ccncc3)nc2c1)c1ccc2c(c1)OCO2	ZTA DNA inh 50, PP1 inh 30 | ZTA inh confirm 76 | EBNA-1 counter inactive | PP1 confirm 25 | PP5 counter inactive
Cc1nc(Nc2cnc(/C=C/c3cc(C(=O)Nc4cccc(C(F)(F)F)c4)ccc3C)cn2)cc(N2CCNCC2)n1	ZTA DNA inh 45, PP1 inh 23 (no result: bovine MsrA act, MsrA inh) | ZTA inh confirm inactive | EBNA-1 counter inactive | PP1 confirm inactive | PP5 counter inactive
COc1cc(CN(C(C)=O)c2ccccc2C(=O)O)ccc1[N+](=O)[O-]	none (no result: EBNA-1 inhibitor, ZTA DNA inh, PP5 inh, PP1 inh)
Nc1nc2c(ncn2[C@@H]2O[C@H](C(=O)N[C@H](Cc3ccccc3)C(=O)NCCCc3ccccc3)[C@@H](O)[C@H]2O)c(=O)[nH]1	none (no result: EBNA-1 inhibitor, bovine MsrA act, ZTA DNA inh, PP5 inh, PP1 inh)
O=C(O)c1ccc2c(c1)S(=O)(=O)c1cc(N3CCN(c4ncccn4)CC3)ccc1C2=O	none (no result: EBNA-1 inhibitor, ZTA DNA inh, PP5 inh, PP1 inh)
C#CCOCCOCCOCCNc1nc(N2CCN(C(=O)CCCCCCCCCCNC(=O)[C@H](CCCCN)n3cc(CCO)nn3)CC2)nc(N2CCN(C(=O)CCCCCCCCCCNC(=O)[C@H](CCCN=C(N)N)n3cc(C[C@@H](C)CC)nn3)CC2)n1	ZTA DNA inh 36, PP1 inh 45 (no result: MsrA inh) | ZTA inh confirm 65 | EBNA-1 counter inactive | PP1 confirm 44 | PP5 counter inactive
COc1ccc(C)cc1NC(=O)C(=O)NNC(=O)COc1ccc(Cl)cc1	none

Screening results (PubChem)
